Reference: PubChem BioAssay AID1159580 (chemical genetic matrix, 2015)
Values joined by “and” are separate entries in the source; they are usually repeats but may differ in a detail not shown here. Equal values may be shown once. Screen size: about 5,500 compounds; about 2,000 (36%) were called active. About 18% were inconclusive and are not listed. Cut-off read from the data, not from the text of the source: active = normalized growth mostly below about 0.91 (no sharp cut-off); inconclusive = no clear call, values can overlap the other calls; inactive = mostly above about 0.92. This is one part of the list.

Experiment: chemical genetic growth profiling, strain panel (AID 1159580);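 note: tested at 20 µM; growth read once vehicle control cultures reached saturation at 30 °C; 1 = growth at the plate median or of vehicle wells; lower values mean less growth of the strain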
Conditions: growth OD

Measured: normalized growth

C[N+](C)(C)CCOC(N)=O
inactive: S. cerevisiae deletion strains, locus YKL068W, hits give low values 0.981 | S. cerevisiae deletion strains, locus YKL085W, strain MDH1 (second series), hits give low values 0.969 | S. cerevisiae deletion strains, locus YKL085W, strain MDH1, hits give low values 0.969 | S. cerevisiae deletion strains, locus YKL160W, strain elf1, hits give low values 1.02 | S. cerevisiae deletion strains, locus YKL190W, strain CNB1, hits give low values 1 | S. cerevisiae deletion strains, locus YKR001C, strain vps1, hits give low values 0.991 | S. cerevisiae deletion strains, locus YKR026C, strain gcn3, hits give low values 0.988 | S. cerevisiae deletion strains, locus YKR091W, strain srl3, hits give low values 1 | S. cerevisiae deletion strains, locus YLL001W, strain dnm1, hits give low values 0.998 | S. cerevisiae deletion strains, locus YLL026W, hits give low values 1 | S. cerevisiae deletion strains, locus YLL041C, strain sdh2, hits give low values 1.01 | S. cerevisiae deletion strains, locus YLR027C, strain aat2, hits give low values 1.01 | S. cerevisiae deletion strains, locus YLR039C, strain RIC1, hits give low values 0.993 | S. cerevisiae deletion strains, locus YLR058C, strain SHM2, hits give low values 1 | S. cerevisiae deletion strains, locus YLR102C, strain apc9, hits give low values 0.986 | S. cerevisiae deletion strains, locus YLR113W, strain HOG1, hits give low values 0.959 | S. cerevisiae deletion strains, locus YLR221C, strain rsa3, hits give low values 1.01 | S. cerevisiae deletion strains, locus YLR258W, strain gsy2, hits give low values 1.02 | S. cerevisiae deletion strains, locus YLR262C, strain YPT6 (second series), hits give low values 1.02 | S. cerevisiae deletion strains, locus YLR262C, strain YPT6, hits give low values 0.991 | S. cerevisiae deletion strains, locus YLR268W, strain sec22, hits give low values 0.978 | S. cerevisiae deletion strains, locus YLR320W, strain mms22, hits give low values 1.03 | S. cerevisiae deletion strains, locus YLR330W, strain CHS5, hits give low values 1 | S. cerevisiae deletion strains, locus YLR342W, strain FKS1 (second series), hits give low values 1.12 | S. cerevisiae deletion strains, locus YLR342W, strain FKS1, hits give low values 1.01 | S. cerevisiae deletion strains, locus YLR357W, strain rsc2, hits give low values 1 | S. cerevisiae deletion strains, locus YLR370C, strain arc18, hits give low values 1.01 | S. cerevisiae deletion strains, locus YLR371W, strain rom2, hits give low values 0.97 | S. cerevisiae deletion strains, locus YLR384C, strain iki3, hits give low values 1.04 | S. cerevisiae deletion strains, locus YLR418C, strain cdc73, hits give low values 0.983 | S. cerevisiae deletion strains, locus YML016C, strain PPZ1, hits give low values 1.02 | S. cerevisiae deletion strains, locus YML032C, strain rad52, hits give low values 0.993 | S. cerevisiae deletion strains, locus YML120C, strain ndi1, hits give low values 1.02 | S. cerevisiae deletion strains, locus YML124C, strain tub3, hits give low values 0.974 | S. cerevisiae deletion strains, locus YMR058W, strain fet3, hits give low values 1.02 | S. cerevisiae deletion strains, locus YMR078C, strain ctf18, hits give low values 0.956 | S. cerevisiae deletion strains, locus YMR125W, strain sto1, hits give low values 1.03 | S. cerevisiae deletion strains, locus YMR129W, hits give low values 1.02 | S. cerevisiae deletion strains, locus YMR205C, strain PFK2, hits give low values 1.02 | S. cerevisiae deletion strains, locus YMR223W, strain ubp8, hits give low values 0.975 | S. cerevisiae deletion strains, locus YMR231W, strain pep5, hits give low values 1.02 | S. cerevisiae deletion strains, locus YMR263W, strain SAP30, hits give low values 1 and 0.986 | S. cerevisiae deletion strains, locus YMR307W, strain GAS1, hits give low values 1.16 | S. cerevisiae deletion strains, locus YNL067W, strain RPL9B, hits give low values 0.961 | S. cerevisiae deletion strains, locus YNL071W, strain lat1, hits give low values 1.01 | S. cerevisiae deletion strains, locus YNL128W, strain TEP1, hits give low values 0.971 | S. cerevisiae deletion strains, locus YNL153C, strain GIM3, hits give low values 0.963 | S. cerevisiae deletion strains, locus YNL175C, strain NOP13, hits give low values 0.973 | S. cerevisiae deletion strains, locus YNL183C, strain NPR1, hits give low values 0.938 | S. cerevisiae deletion strains, locus YNL197C, strain WHI3, hits give low values 0.991 | S. cerevisiae deletion strains, locus YNL209W, strain ssb2, hits give low values 1.01 | S. cerevisiae deletion strains, locus YNL224C, strain SQS1, hits give low values 0.991 | S. cerevisiae deletion strains, locus YNL233W, strain BNI4, hits give low values 0.99 | S. cerevisiae deletion strains, locus YNL248C, strain rpa49, hits give low values 1.03 | S. cerevisiae deletion strains, locus YNL250W, strain rad50, hits give low values 0.969 | S. cerevisiae deletion strains, locus YNL271C, strain bni1, hits give low values 0.979 | S. cerevisiae deletion strains, locus YNL298W, strain CLA4, hits give low values 0.977 | S. cerevisiae deletion strains, locus YNL307C, strain MCK1, hits give low values 0.982 | S. cerevisiae deletion strains, locus YNL322C, strain KRE1 (second series), hits give low values 1.02 | S. cerevisiae deletion strains, locus YNL322C, strain KRE1, hits give low values 0.989 | S. cerevisiae deletion strains, locus YNR049C, strain mso1, hits give low values 1.02 | S. cerevisiae deletion strains, locus YNR052C, strain pop2, hits give low values 0.97 | S. cerevisiae deletion strains, locus YOL012C, strain htz1 0.907 | S. cerevisiae deletion strains, locus YOL147C, strain pex11, hits give low values 0.978 | S. cerevisiae deletion strains, locus YOR001W, strain rrp6, hits give low values 1.03 | S. cerevisiae deletion strains, locus YOR061W, strain CKA2, hits give low values 1 | S. cerevisiae deletion strains, locus YOR069W, strain VPS5, hits give low values 1 | S. cerevisiae deletion strains, locus YOR070C, strain gyp1, hits give low values 1.01 | S. cerevisiae deletion strains, locus YOR080W, strain dia2, hits give low values 1.03 | S. cerevisiae deletion strains, locus YOR083W, strain WHI5 (second series), hits give low values 1.01 | S. cerevisiae deletion strains, locus YOR083W, strain WHI5, hits give low values 1.03 | S. cerevisiae deletion strains, locus YOR106W, strain vam3, hits give low values 1.01 | S. cerevisiae deletion strains, locus YOR136W, strain idh2, hits give low values 0.976 | S. cerevisiae deletion strains, locus YOR144C, strain elg1, hits give low values 0.982 | S. cerevisiae deletion strains, locus YOR184W, strain ser1, hits give low values 0.973 | S. cerevisiae deletion strains, locus YOR231W, strain MKK1, hits give low values 1 | S. cerevisiae deletion strains, locus YOR265W, strain rbl2, hits give low values 1.01 | S. cerevisiae deletion strains, locus YOR270C, strain vph1, hits give low values 1.05 | S. cerevisiae deletion strains, locus YOR290C, strain snf2, hits give low values 1.02 | S. cerevisiae deletion strains, locus YOR316C, strain cot1, hits give low values 0.976 | S. cerevisiae deletion strains, locus YPL051W, strain arl3, hits give low values 1.02 | S. cerevisiae deletion strains, locus YPL055C, strain LGE1, hits give low values 0.997 and 0.999 | S. cerevisiae deletion strains, locus YPL078C, strain atp4, hits give low values 1.01 | S. cerevisiae deletion strains, locus YPL106C, strain sse1, hits give low values 1.04 | S. cerevisiae deletion strains, locus YPL240C, strain hsp82, hits give low values 1.02 | S. cerevisiae deletion strains, locus YPL241C, strain CIN2, hits give low values 1.01 | S. cerevisiae deletion strains, locus YPL256C, strain CLN2, hits give low values 0.993 | S. cerevisiae deletion strains, locus YPR119W, strain clb2, hits give low values 0.973 | S. cerevisiae deletion strains, locus YPR141C, strain kar3, hits give low values 0.973 | S. cerevisiae deletion strains, locus YPR163C, strain tif3, hits give low values 0.985 | S. cerevisiae deletion strains, locus YPR167C, strain met16, hits give low values 0.975 | S. cerevisiae deletion strains, strain wtn01, hits give low values 1.01 | S. cerevisiae strains, strain wild type, hits give low values 1.01
